Results filed as inconclusive are left out. Values without a mark were called inactive. Activity calls are given as the source filed them. Calls follow the shape of the full dose curve.
% is scaled to controls: 0 for no effect and ±100 for the full control effect.

The nature of this assay: p53 small molecule agonists, cell-based qHTS assay with rat liver microsomes: qHTS cell viability counter screen (AID 1963580). Also: nearly all actives have a fitted effect of over 45% in size. Conditions: p53RE-bla HCT-116 + rat microsomes, ATP viability, 16 h; series mostly up to 66 µM; activity change, negative = cytotoxicity: at the top concentration. An excerpt: National Center for Advancing Translational Sciences [NCATS]
Division of Preclinical Innovation [DPI]
U.S. Environmental Protection Agency [EPA]
National Institutes of Environmental Health Sciences [NIEHS]
National Toxicology Program [NTP]
U.S. Food and Drug Administration [FDA]
p53, a tumor suppressor protein, is activated following cellular insult, including DNA damage and other cellular stresses. The activation of p53 regulates cell fate by inducing DNA repair, cell cycle arrest, apoptosis, or cellular senescence. The activation of p53, therefore, is a good indicator of DNA damage and other cellular stresses. The CellSensor p53RE-bla HCT-116 cell line contains a stably integrated beta-lactamase reporter gene under control of the p53 response elements. The activation of the reporter gene under culture conditions can be detected by fluorescence intensity. This cell line was used to screen the Tox21 10K compound library in the condition of presence of rat liver microsomes and to identify agonists that activate the p53 signaling pathway after in vitro metabolic activation (Ooka et al., Archive of Toxicology 96:1975-1987, 2022). The cytotoxicity of the Tox21 compound library against the p53 RE-bla HCT-116 cell line was tested in parallel by measuring the intra cellular ATP content in the same wells.
Tox21 Assay Protocol Summary:
The p53RE-bla cells were dispensed at 4,000cells/3ul/well in 1536-well black-clear bottom plates. After the assay plates were incubated at 37 C, 5% CO2 incubator for 5 hours, 23 nL of compounds dissolved in DMSO, positive controls or DMSO only was transferred to the assay plate. Following compound addition, 3 uL of rat liver microsomes (Molecular Toxicology, Boone, NC) at final concentration of 0.5 mg/mL and 1uL of B-Nicotinamide adenine dinucleotide 2'-phosphate (NADPH) at final concentration of 0.5 mg/mL were transferred to the assay plate. The plates were incubated at 37 C for 16 hours. 1 uL of LiveBLAzer detection mixture was added to each well and the plates were incubated at room temperature in the dark for 2 h. Fluorescence intensity at 460 and 530 nm emission and 405 nm excitation were measured by an Envision plate reader. For cell viability readout that measures cytotoxicity, 4 ul/well of CellTiter-Glo reagent was added into the assay plates using a Flying Reagent Dispenser. After 30 min incubation at room temperature, the luminescence intensity in the plates was measured using a ViewLux plate reader.
In general terms: Quantitative high-throughput screening tests each substance at several concentrations.
Regarding `C1=Cc2ccccc2C1`, the “activity change, negative = cytotoxicity” value was 0.222%. As for `CC1=C(O)C(=O)C(C)O1` (stereo not given), the “activity change, negative = cytotoxicity” value is 3.12%. On the same count and under the same terms, in the case of `O=C(O)CCS` it was -1.4%. With `O=c1[nH]cnc2[nH]ncc12`, the Potency result was “inactive”. In the case of `C=CC(C)CCC=C(C)C` (stereo not given), the “activity change, negative = cytotoxicity” value is 4.35%. `NC(=O)NNc1ccccc1`: the Potency result is “inactive”. The same measure, in the same setting: the value for `O=C(COc1ccc(Cl)cc1)N1CCN(Cc2ccc3c(c2)OCO3)CC1` was “inactive”. On to `CNC(=O)[C@H]1O[C@@H](n2cnc3c(NCc4cc(Cl)ccc4OCc4cc(C)no4)ncnc32)[C@H](O)[C@@H]1N`, for which the “activity change, negative = cytotoxicity” value was 8.28%. Same read-out and setting: in the case of `O=C(O)c1cccnc1C(=O)O` it was -3.8%.

Consider `O=CC1CC=CCC1` (stereo not given), for which the “activity change, negative = cytotoxicity” value is -1.19%. The same measure, in the same setting: in the case of `C=C(C)C(=O)OC(C)C` it was 0.57%; in that of `CCCCCCCCO[C@@H]1O[C@H](CO)[C@@H](O)[C@H](O)[C@H]1O`, 0%.

For the molecule `Nc1ccc(N)c(Cl)c1`, the Potency result is “inactive”. On the same count and under the same terms, the value for `O=C1CCCCC1` was “inactive”. On to `Cc1cc(C)c(C)c(O)c1`, for which the “activity change, negative = cytotoxicity” value is -1.04%.

For `CCN1CCCC(OC(=O)C(c2ccccc2)c2ccccc2)C1` (stereo not given), the “activity change, negative = cytotoxicity” value was 18% [at 30.3 µM]. Still for that read-out and setting: the value for `CCCCOC(=O)C(C)OC(=O)CCC` (stereo not given) was 21.9%; that for `Cc1cc(N)n(-c2ccccc2)n1` was -5.74%. As to `CC1(C)C(C=C(Cl)Cl)C1C(=O)OCc1cccc(Oc2ccccc2)c1` (stereo not given), the Potency entry is “inactive”. Regarding `Oc1ccc2c(c1)OC[C@@H](N1CCC(O)(c3ccc(F)cc3)CC1)[C@H]2O`, the “activity change, negative = cytotoxicity” value was 3.95% [at 30.3 µM]. On the same count and under the same terms, the value for `CNC(=O)c1c(I)c(NC(C)=O)c(I)c(C(=O)O)c1I` was -8.85% [at 30.3 µM]. On the same count and under the same terms, the value for `CC1=CC[C@H](CC=O)C1(C)C` was -5.11%; that for `CCC(C)(O)CCC=C(C)C` (stereo not given) was -3.54%. Turning to `[K+]`, the “activity change, negative = cytotoxicity” value is 5.58%. The same measure, in the same setting: the value for `CCCCc1ccc2cccc(S(=O)(=O)O)c2c1` was 3.96%; that for `[O-][n+]1ccc(Cl)cc1` was -7.89%. For the molecule `COc1cc(C(=O)NCc2ccc(OCCN(C)C)cc2)cc(OC)c1OC`, the “activity change, negative = cytotoxicity” value is 0.105% [at 30.3 µM]. Still for that read-out and setting: in the case of `Cc1nc2ccccc2s1` it was -0.0764%; in that of `CC(=O)N(CC(O)CO)c1c(I)c(C(=O)NCC(O)CO)c(I)c(C(=O)NCC(O)CO)c1I` (stereo not given), -9.51% [at 30.3 µM]; in that of `Clc1ccc2c(c1)Nc1ccccc1S2`, 8.49% [at 30.3 µM]. Same read-out and setting: in the case of `CCCN1C=CN(C)C1` it was -0.929%; in that of `O=C(O)c1ccc(OCCN2CCCCC2)cc1`, 7.47% [at 30.3 µM]. Same read-out and setting: the value for `O=C1OC(=O)c2ccccc21` was 2.19%; that for `CC(C)c1cc2c(cc1S(=O)(=O)O)[C@@]1(C)CCC[C@@](C)(C(=O)O)[C@@H]1CC2` was 0.595% [at 30.3 µM].

As for `CCO[Si](C)(C)OCC`, the “activity change, negative = cytotoxicity” value is 8.7%.

In the case of `Cc1ccc(N(C)C)cc1`, the Potency result is “inactive”. As to `CCOC(OCC)OCC`, the “activity change, negative = cytotoxicity” value is 4.85%.

`CC(=O)Oc1cccc(O)c1`: the “activity change, negative = cytotoxicity” value is -2.15% [at 30.3 µM]. On the same count and under the same terms, in the case of `FC(F)(F)c1ccccc1-n1ccnc1` it was -2.55% [at 30.3 µM]. Same read-out and setting: in the case of `NC(=O)CCCCC(N)=O` it was 3.68%.

(Values after PubChem BioAssay (Tox21).)
